# Tests used:
# Format in all cases: functional
# [1] = target: Solute carrier family 2, facilitated glucose transporter member 1 (Homo sapiens) (UniProt P11166); test: ST_JUDE_LEISH: Cytotoxicity at 2uM final concentration against transgenic Leishmania Mexicana promastigotes LmGLUT1 that are glucose transport deficient and complemented with the human glucose transporter GLUT1. Activity is measured by DNA content using SYBR green in vitro
# [2] = target: Hexose transporter 1 (Plasmodium falciparum) (UniProt O97467); test: ST_JUDE_LEISH: Cytotoxicity at 2uM final concentration against transgenic Leishmania Mexicana promastigotes LmPfHT that are glucose transport deficient and complemented with the Plasmodium falciparum hexose transporter. Activity is measured by DNA content using SYBR green in vitro
# [3] = target: Glucose transporter (Leishmania mexicana) (UniProt O61059); test: ST_JUDE_LEISH: Cytotoxicity at 2uM final concentration against transgenic Leishmania Mexicana promastigotes LmGT2 that are glucose transport deficient and complemented with the L. Mexicana glucose transporter 2. Activity is measured by DNA content using SYBR green in vitro
# Solute carrier family 2, facilitated glucose transporter member 1 (Homo sapiens), sequence (P11166 whole entry): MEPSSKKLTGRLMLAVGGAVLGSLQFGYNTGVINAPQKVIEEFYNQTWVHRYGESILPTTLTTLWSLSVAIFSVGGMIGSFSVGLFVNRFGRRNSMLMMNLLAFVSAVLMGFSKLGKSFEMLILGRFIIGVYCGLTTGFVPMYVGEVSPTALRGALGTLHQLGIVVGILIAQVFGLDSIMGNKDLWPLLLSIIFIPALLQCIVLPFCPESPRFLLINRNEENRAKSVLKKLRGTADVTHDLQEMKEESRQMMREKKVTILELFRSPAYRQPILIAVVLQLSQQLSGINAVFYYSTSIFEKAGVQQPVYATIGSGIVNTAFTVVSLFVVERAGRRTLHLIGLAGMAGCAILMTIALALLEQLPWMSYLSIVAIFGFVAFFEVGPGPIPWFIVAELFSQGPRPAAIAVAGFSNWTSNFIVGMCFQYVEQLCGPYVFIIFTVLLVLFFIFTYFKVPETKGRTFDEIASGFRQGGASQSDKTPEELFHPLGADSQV
structure (smiles),measurement,setting,value
CCN(CC)/C(=N\CCCCCC/N=C(\NC(=N)c1ccc(Cl)cc1)N(CC)CC)NC(=N)c1ccc(Cl)cc1,inhibition,[1],1.79%
same,inhibition,[2],2.4%
same,inhibition,[3],2.59%
Cc1cc(=NN=Cc2ccccn2)c2cc(F)ccc2[nH]1,inhibition,[1],4.3%
same,inhibition,[2],5.11%
same,inhibition,[3],0.4%
Cc1nc(C)c(-c2ccc(Oc3ccc(Cl)c(Cl)c3)cc2)c(O)c1Br,inhibition,[1],0.19%
same,inhibition,[2],0.11%
same,inhibition,[3],0.06%
OCCN1CCN(Cc2cccc(-c3ccc(-c4nc5cc(C(F)(F)F)ccc5[nH]4)cc3)c2)CC1,inhibition,[1],5.08%
same,inhibition,[2],3.3%
same,inhibition,[3],2.62%
COc1ccc(CNCc2cccc(-c3cccc(-c4nc5cc(C(F)(F)F)ccc5[nH]4)c3)c2)cc1,inhibition,[1],5.4%
same,inhibition,[2],4.65%
same,inhibition,[3],3.48%
NCc1ccc(-c2cccc(CNC3CCN(Cc4ccccc4)CC3)c2)cc1,inhibition,[1],5.2%
same,inhibition,[2],5.95%
same,inhibition,[3],3.72%
COc1cc2nccc(Nc3ccc(OCc4ccc(NC(C)=O)cc4)cc3)c2cc1OC,inhibition,[1],5.38%
same,inhibition,[2],7.36%
same,inhibition,[3],2.65%
FC(F)(F)Oc1ccc(Nc2cc(-c3ccncc3)nc(-c3cccnc3)n2)cc1,inhibition,[1],2.18%
same,inhibition,[2],3.54%
same,inhibition,[3],0.59%
COc1ccc(CNCc2cccc(-c3ccc(-c4nc5ccccc5[nH]4)s3)c2)cc1,inhibition,[1],5.19%
same,inhibition,[2],3.24%
same,inhibition,[3],2.44%
Cn1ccc(C(=O)Nc2ccc3c(c2)CN(Cc2ccc(N4CCCC4)o2)CCC3)n1,inhibition,[1],28.5%
same,inhibition,[2],54.6%
same,inhibition,[3],-0.65%
CCOc1cc(NCCSCc2nc[nH]c2C)nc2ccccc12,inhibition,[1],-1.28%
same,inhibition,[2],-0.61%
same,inhibition,[3],-3.84%
CCCC(C)Nc1nc(C)cc(N[C@@H](Cc2ccccc2)C(=O)Nc2ccc(OC)cc2)n1 (stereo partly drawn),inhibition,[1],4.27%
same,inhibition,[2],5.6%
same,inhibition,[3],0.54%
Oc1cc2ccccc2cc1CNC1CCCCC1,inhibition,[1],1.31%
same,inhibition,[2],1.41%
same,inhibition,[3],1.5%
O=C(Nc1ccc(-c2cccc(-c3nc4cc(C(F)(F)F)ccc4[nH]3)c2)cc1)Nc1ccc(F)c(F)c1F,inhibition,[1],0.81%
same,inhibition,[2],0.04%
same,inhibition,[3],-1.97%
COc1ccc2nccc([C@@H](O)CN3CCC(NCCOc4ccc(F)cc4F)CC3)c2c1,inhibition,[1],7.55%
same,inhibition,[2],6.58%
same,inhibition,[3],-1.61%
C=CCc1cccc(CN2CCC(c3cc(O)nc(-c4ccccn4)n3)CC2)c1O,inhibition,[1],8.38%
same,inhibition,[2],10.4%
same,inhibition,[3],0.24%
COc1ccc(NC(=O)[C@H](CC(C)C)Nc2ccnc(Nc3ccccc3)n2)cc1,inhibition,[1],0.79%
same,inhibition,[2],2.71%
same,inhibition,[3],-0.96%
Cc1cc(N/N=C/c2ccccc2[N+](=O)[O-])c2ccccc2n1,inhibition,[1],3.96%
same,inhibition,[2],5.28%
same,inhibition,[3],2.51%
NC(=O)c1ccc(C(=O)Nc2cccc(-c3cccc(-c4nc5cc(C(F)(F)F)ccc5[nH]4)c3)c2)cc1,inhibition,[1],3.29%
same,inhibition,[2],5.6%
same,inhibition,[3],2.11%
CC(C)(CN)c1nc(-c2ccc(Br)c(O)c2)c(-c2ccncc2)[nH]1,inhibition,[1],1.39%
same,inhibition,[2],1.51%
same,inhibition,[3],2.58%
O=C(Nc1nc2cc(S(=O)(=O)NCc3ccc(Cl)c(Cl)c3)ccc2n1CCCn1ccnc1)c1ccc(Cl)cc1,inhibition,[1],6.51%
same,inhibition,[2],4.45%
same,inhibition,[3],4.53%
COc1cc(C(=O)NCCCN2CCN(c3cc(Cl)ccc3OC)CC2)ccc1-c1nc2cc(Cl)c(Cl)cc2[nH]1,inhibition,[1],6.79%
same,inhibition,[2],6.15%
same,inhibition,[3],5.03%
CC(C)NCc1ccc(-c2cccc(NC(=O)c3cccc(Cl)c3)c2)cc1,inhibition,[1],17.7%
same,inhibition,[2],12.9%
same,inhibition,[3],10.7%
O=C(Nc1ccccc1)c1nn(CCCN2CCC(N3CCCC3)CC2)cc1-c1ccc(Cl)c(Cl)c1,inhibition,[1],2.06%
same,inhibition,[2],0.39%
same,inhibition,[3],0.89%
c1cc2[nH]c(CCc3nc4cc(C5=NC6CCCCC6N5)ccc4[nH]3)nc2cc1C1=NC2CCCCC2N1 (stereo not drawn),inhibition,[1],19.7%
same,inhibition,[2],18.5%
same,inhibition,[3],6.48%
O=C(NCC1CCN(CC2CCCCC2)C1)c1cc(-c2cccc(Cl)c2)cs1 (stereo not drawn),inhibition,[1],2.86%
same,inhibition,[2],1.57%
same,inhibition,[3],1.14%
COC(=O)c1cccc(CNCc2ccc(-c3ccc(-c4nc5cccc(C)c5[nH]4)cc3)cc2)c1,inhibition,[1],6.68%
same,inhibition,[2],1.95%
same,inhibition,[3],1.08%
CC(=O)Oc1c(C2CCN(CCCCNC(=O)c3ccc(-c4ccc(C#N)cc4)cc3)CC2)ccc2c1CCCC2,inhibition,[1],0.47%
same,inhibition,[2],1.16%
same,inhibition,[3],1.58%
COc1ccc(OC)c(Cc2cnc3nc(N)[nH]c(=O)c3c2C)c1,inhibition,[1],3.38%
same,inhibition,[2],4.59%
same,inhibition,[3],5.15%
Nc1cc(-c2cc3c(OCc4ccccc4)cccc3[nH]2)ccn1,inhibition,[1],1.13%
same,inhibition,[2],4.32%
same,inhibition,[3],1.6%
CNC(=O)c1ccccc1Nc1nc(Nc2cccnc2)ncc1C,inhibition,[1],-2.88%
same,inhibition,[2],-0.32%
same,inhibition,[3],-0.69%
Clc1ccccc1CCNCC1CCN(CC2CCCCC2)CC1,inhibition,[1],4.24%
same,inhibition,[2],5.3%
same,inhibition,[3],1.76%
CS(=O)(=O)NCCCNCc1ccc(-c2ccc(-c3nc4cc(C(F)(F)F)ccc4[nH]3)s2)cc1,inhibition,[1],1.6%
same,inhibition,[2],2.03%
same,inhibition,[3],1.6%
CCOC(=O)c1nc(-c2ccc(-c3ccccc3)cc2)[nH]c1N,inhibition,[1],3.98%
same,inhibition,[2],2.89%
same,inhibition,[3],2.52%
O=C1C(c2ccccc2)=C(Nc2ccc([N+](=O)[O-])cc2)c2ccccc21,inhibition,[1],6.69%
same,inhibition,[2],9.53%
same,inhibition,[3],2.14%
COCCNCc1cccc(-c2ccc3nccc(Nc4cc(O)ccc4C)c3c2)c1,inhibition,[1],3.68%
same,inhibition,[2],4.21%
same,inhibition,[3],4.38%
CCc1ccc(NC(=O)c2ccc(CN3CCCN(Cc4cccc(C)c4)CC3)cc2)cc1,inhibition,[1],7.45%
same,inhibition,[2],9.33%
same,inhibition,[3],5.79%
CC1CN(c2cnn(Cc3ccc(NC(=O)Nc4cccc(C(F)(F)F)c4)cc3)c(=O)c2Cl)CC(C)N1 (stereo not drawn),inhibition,[1],3.97%
same,inhibition,[2],3.35%
same,inhibition,[3],-1.12%
COc1cccc(CN2CCN(C(c3ccccc3)c3ccccc3)CC2)c1O,inhibition,[1],6.87%
same,inhibition,[2],6.03%
same,inhibition,[3],2.74%
N=C(N)NN=Cc1ccc2c(ccc3ccccc32)c1,inhibition,[1],7.03%
same,inhibition,[2],8.19%
same,inhibition,[3],3.76%
CC(C)NCc1ccc(-c2cccc(-c3nc4ccccc4[nH]3)c2)cc1,inhibition,[1],13.3%
same,inhibition,[2],11.8%
same,inhibition,[3],10.3%
Cc1c(NCCCNCc2cc(Cl)cc(Cl)c2Cl)[nH]c2ccccc2c1=O,inhibition,[1],10.6%
same,inhibition,[2],9.36%
same,inhibition,[3],8.22%
CC=Cc1cc(Cc2c[nH]c(=N)[nH]c2=N)cc(CCC)c1OC,inhibition,[1],10.8%
same,inhibition,[2],8.99%
same,inhibition,[3],4.71%
C/C(=C\C(=O)NC1CC1)c1ccccc1OCc1ccccc1,inhibition,[1],0.29%
same,inhibition,[2],-2.11%
same,inhibition,[3],3.94%
CCN(CCCN1CCCC1)c1cc(C)nc(Nc2ccc(Cl)cc2)n1,inhibition,[1],1.46%
same,inhibition,[2],1.37%
same,inhibition,[3],-0.13%
COc1cc(Nc2nccc(-c3c(-c4cccc(NC(=O)c5c(F)cccc5F)c4)nn4ncccc34)n2)cc(OC)c1OC,inhibition,[1],12.1%
same,inhibition,[2],16.6%
same,inhibition,[3],6.39%
CN(CCC1CCN(C(=O)/C=C/c2ccc(Cl)c(Cl)c2)CC1)C1CCC(c2c[nH]c3ccccc23)CC1 (stereo not drawn),inhibition,[1],7%
same,inhibition,[2],8.06%
same,inhibition,[3],3.97%
Cc1cnc(C(=O)Nc2ccc(-c3cccc(-c4nc5ccccc5[nH]4)c3)cc2)cn1,inhibition,[1],2.19%
same,inhibition,[2],1.94%
same,inhibition,[3],-0.57%
CC(C)N1CCC(NC(=O)N2CCCN(c3ncnc4cc(-c5ccc(Cl)cc5)sc34)CC2)CC1,inhibition,[1],-0.49%
same,inhibition,[2],0.6%
same,inhibition,[3],-3.09%
CC(C)CCCC(C)(C)NC[C@@H](O)[C@H](Cc1ccccc1)NC(=O)c1cc(NC(C)C)cc(N2CCCCS2(=O)=O)c1,inhibition,[1],-0.83%
same,inhibition,[2],-1.58%
same,inhibition,[3],-3.27%
Cc1cccc2nc(-c3cccc(-c4ccc(C(=O)N5CCCCC5C(C)O)cc4)c3)[nH]c12 (stereo not drawn),inhibition,[1],4.05%
same,inhibition,[2],4.66%
same,inhibition,[3],5.64%
Cc1ccc(NC(=O)c2nc(N3CCN(c4ccncc4)CC3)ccc2Cl)cc1F,inhibition,[1],13.1%
same,inhibition,[2],7.01%
same,inhibition,[3],5.57%
CNc1nc(N/N=C/c2cc([N+](=O)[O-])c(Cl)cc2Cl)nc(Nc2cccc(C(F)(F)F)c2)n1,inhibition,[1],4.8%
same,inhibition,[2],2.41%
same,inhibition,[3],0.84%
CCCCCN1CCCC(NS(=O)(=O)c2ccc(C(=O)Nc3cccc(C(F)(F)F)c3)cc2)C1 (stereo not drawn),inhibition,[1],1.16%
same,inhibition,[2],2.32%
same,inhibition,[3],0.39%
Cc1ccc(NC(=O)c2ccc3ncccc3c2)cc1OC1CCN(Cc2ccco2)C1 (stereo not drawn),inhibition,[1],0.45%
same,inhibition,[2],1.05%
same,inhibition,[3],1.55%
O=[N+]([O-])c1cccc(CNCC2CCN(Cc3ccc(O)cc3)CC2)c1,inhibition,[1],21.4%
same,inhibition,[2],5.62%
same,inhibition,[3],2.59%
CCN(CC)CCN(Cc1ccc(-c2ccc(C(F)(F)F)cc2)cc1)C(=O)Cn1c(CCc2cccc(F)c2F)nc(=O)c2ccc(C(F)(F)F)cc21,inhibition,[1],1.5%
same,inhibition,[2],1.49%
same,inhibition,[3],1.99%
Cc1cc(=NN=Cc2ccccc2Cl)c2cc(C(F)(F)F)ccc2[nH]1,inhibition,[1],-0.33%
same,inhibition,[2],-0.65%
same,inhibition,[3],1.27%
N#Cc1ccccc1S(=O)(=O)N1CCCC(CNC(=O)[C@H](CC2CCCCC2)NC(=O)c2cc3ccccc3s2)C1 (stereo partly drawn),inhibition,[1],1.08%
same,inhibition,[2],2.15%
same,inhibition,[3],0.55%
Cc1cc(Cl)ccc1NC(=O)Nc1ccc2nccc(N3CCN(C)CC3)c2c1,inhibition,[1],3.07%
same,inhibition,[2],6.28%
same,inhibition,[3],5.6%
COc1ccc(Nc2nccc(N3CCC(NC(=O)Nc4cccc(C(C)=O)c4)C3)n2)cc1 (stereo not drawn),inhibition,[1],-3.73%
same,inhibition,[2],0.98%
same,inhibition,[3],3.49%
CN1CCN(CCCNCc2cccc(-c3ccc(CNCCc4ccccc4)cc3)c2)CC1,inhibition,[1],2.41%
same,inhibition,[2],3.07%
same,inhibition,[3],1.49%
Cc1ccc(NC(C)C(=O)Nc2ccc(C#N)cc2)cc1S(=O)(=O)N1CCCCC1 (stereo not drawn),inhibition,[1],58.5%
same,inhibition,[2],71.8%
same,inhibition,[3],58.8%
O=C(Nc1cc(F)cc(-c2cccnc2)c1)c1ccc2c(=O)n(Cc3ccccc3)cnc2c1,inhibition,[1],0.81%
same,inhibition,[2],1.52%
same,inhibition,[3],-1.46%
CC(CN1CCN(C)CC1)C(=O)Nc1cccc(-c2ccc(-c3nc4ccccc4[nH]3)s2)c1 (stereo not drawn),inhibition,[1],-1.1%
same,inhibition,[2],-1.46%
same,inhibition,[3],-3.97%
O=c1cc(NCCC2CC=CCN2Cc2ccc(Cl)c(Cl)c2)[nH]c2ccccc12 (stereo not drawn),inhibition,[1],1%
same,inhibition,[2],0.33%
same,inhibition,[3],-0.25%
Cc1cc(C(F)(F)F)n2nc(C3CCN(Cc4cc(C)c(O)c(C)c4)C3)cc2n1 (stereo not drawn),inhibition,[1],4.53%
same,inhibition,[2],3.54%
same,inhibition,[3],-0.59%
CCn1c(SCC(=O)Nc2cc(C(F)(F)F)ccc2Cl)nc2ccccc2c1=O,inhibition,[1],1.69%
same,inhibition,[2],3.62%
same,inhibition,[3],4.32%
Cc1cc(N(C)CCCN(C)C)nc(Nc2ccc(Br)cc2)n1,inhibition,[1],0.19%
same,inhibition,[2],2.58%
same,inhibition,[3],2.6%
COc1cccc(CNC[C@@H](O)[C@H](Cc2ccccc2)NC(=O)c2cc(OC(C)C)cc(N3CCCCS3(=O)=O)c2)c1,inhibition,[1],0.5%
same,inhibition,[2],-0.88%
same,inhibition,[3],-0.67%
CCOC(=O)c1nc(-c2cc(Cl)nc(Cl)c2)[nH]c1NC(=S)NCc1ccc(NS(C)(=O)=O)cc1,inhibition,[1],-2.02%
same,inhibition,[2],-1.98%
same,inhibition,[3],-1.67%
